PubChem BioAssay (Tox21)
Values without a mark were called inactive. Inconclusive results are not listed. Where a call stands in place of a potency, no number is given. Activity calls are given as the source filed them. Unless noted, the call rests on the fitted dose curve; in most records, active means well fitted curve in the direction sought with a large enough effect in the repeat runs; inconclusive means weak or mixed curves; inactive means no such curve, though single readings can be large; an effect the other way counts as inactive or inconclusive.

What was measured:
[1] = A CellTox Green Cytotoxicity Assay to monitor cytotoxicity in HepG2 cells - 8 hour (AID 1224890); further: nearly all actives have a fitted effect of over 45% in size; further: potency means the concentration at half of the fitted maximal effect
Outline: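 Nonlytic assay: viable cells exclude the dye, so fluorescence scales with cell death. HepG2 at 600 cells/well, compounds added after 5 h, signal read across 40 h.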

[2] = qHTS assay to identify small molecule antagonists of the estrogen receptor alpha (ER-alpha) signaling pathway using the BG1 cell line in the presence of 0.1 nM 17-beta-estradiol - cell viability counter screen (AID 1259241); further: nearly all actives have a fitted effect of over 40% in size; further: potency means the concentration at half of the fitted maximal effect
Outline: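 Estradiol-stimulated (0.1 nM) VM7Luc4E2 cells exposed to compounds 22 hr; viability measured by fluorescence of cleaved CellTiter-Fluor substrate after 30 min.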

[3] = qHTS assay to identify small molecule antagonists of the androgen receptor (AR) signaling pathway using the MDA cell line in the presence of 0.5 nM R1881 - cell viability counter screen (AID 1259242); further: nearly all actives have a fitted effect of over 45% in size
Outline: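 R1881 at 0.5 nM final stimulated MDA-kb2 cells during 16 hr compound treatment at 37C. Cytotoxicity read: CellTiter-Fluor fluorescence after 30 min.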

[4] = biological target: Androgen receptor (Homo sapiens) (UniProt P10275); test: qHTS assay to identify small molecule antagonists of the androgen receptor (AR) signaling pathway using the MDA cell line in the presence of 0.5 nM R1881 (AID 1259243); further: nearly all actives have a fitted effect of over 50% in size
Sequence of Androgen receptor (Homo sapiens) (P10275 whole entry, looked up): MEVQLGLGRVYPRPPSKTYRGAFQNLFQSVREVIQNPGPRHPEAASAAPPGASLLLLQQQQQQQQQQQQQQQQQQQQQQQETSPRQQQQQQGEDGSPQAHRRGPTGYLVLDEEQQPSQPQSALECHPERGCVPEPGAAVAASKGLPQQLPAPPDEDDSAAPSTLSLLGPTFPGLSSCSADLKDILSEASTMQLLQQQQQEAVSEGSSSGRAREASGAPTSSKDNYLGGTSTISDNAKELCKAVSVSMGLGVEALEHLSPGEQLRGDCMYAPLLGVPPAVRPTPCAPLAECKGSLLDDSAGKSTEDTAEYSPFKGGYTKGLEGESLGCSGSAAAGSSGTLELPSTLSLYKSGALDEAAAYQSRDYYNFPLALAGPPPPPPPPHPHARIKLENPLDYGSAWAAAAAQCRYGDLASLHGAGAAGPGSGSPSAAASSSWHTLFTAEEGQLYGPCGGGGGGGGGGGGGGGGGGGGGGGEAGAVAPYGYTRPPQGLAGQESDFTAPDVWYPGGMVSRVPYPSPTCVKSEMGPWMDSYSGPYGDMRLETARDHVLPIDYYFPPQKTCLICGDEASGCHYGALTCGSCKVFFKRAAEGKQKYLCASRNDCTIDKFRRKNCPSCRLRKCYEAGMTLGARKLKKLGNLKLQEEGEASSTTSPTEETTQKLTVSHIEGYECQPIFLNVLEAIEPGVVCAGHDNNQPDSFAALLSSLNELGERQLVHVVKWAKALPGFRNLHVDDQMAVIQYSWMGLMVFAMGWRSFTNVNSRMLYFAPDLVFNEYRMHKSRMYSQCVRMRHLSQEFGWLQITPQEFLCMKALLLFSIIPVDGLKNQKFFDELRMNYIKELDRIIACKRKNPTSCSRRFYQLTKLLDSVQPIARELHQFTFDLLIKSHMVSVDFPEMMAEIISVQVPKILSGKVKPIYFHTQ
Outline: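 We exposed MDA-kb2 cells to compounds under 0.5 nM R1881 stimulation for 16 hr at 37C and quantified MMTV-driven luciferase by luminescence.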

[5] = qHTS assay to identify small molecule phospholipidosis (PLD) inducers (AID 1259344; active means well fitted curve in the direction sought with a large enough effect; an effect the other way counts as inactive or inconclusive)
Outline: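 Quantitative HTS in HepG2: compound plus LipidTOX Red dye for 24 h, paraformaldehyde fixation with Hoechst 33342, widefield high-content imaging; amiodarone as positive and DMSO as negative control.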

[6] = qHTS assay to identify small molecule HDAC inhibitors (AID 1259364); further: potency means the concentration at half of the fitted maximal effect;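 further: wild-type HCT-116 cells with endogenous class I/II HDAC activity; nearly all actives have a fitted effect of over 45% in size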
Outline: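 Relative class I and II HDAC activity is taken from the luminogenic signal in HCT-116 cells, with compound exposure 2 hr and reagent development 30 min at room temperature.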

[7] = qHTS assay to identify small molecule HDAC inhibitors - cell viability counter screen (AID 1259365); further: series mostly up to about 92 µM; nearly all actives have a fitted effect of over 50% in size
Outline: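 After overnight seeding at 1,500 cells per well, wild-type HCT-116 cultures took up compounds in DMSO for 2hr at 37 C. Viable cell content came from luminescence with CellTiter-Glo.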

[8] = qHTS assay to identify small molecule agonists of the sonic hedgehog signaling (Shh) pathway - cell viability counter screen (AID 1259366); further: nearly all actives have a fitted effect of over 50% in size; further: potency means the concentration at half of the fitted maximal effect
Outline: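 Same-well cytotoxicity read. Gli1-Luc reporter 3T3 cells; compounds 24hr, 37C/5% CO2; CellTiter-Fluor fluorescence.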

[9] = qHTS assay to identify small molecule antagonists of the sonic hedgehog signaling (Shh) pathway - cell viability counter screen (AID 1259367); further: nearly all actives have a fitted effect of over 55% in size
Outline: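 Seed 3T3 Gli1-Luc cells at 2,000 per well; incubate 4 hr; add compound in DMSO, then conditioned medium; incubate at 37C with 5% CO2; add CellTiter-Fluor after 23 hr; read fluorescence 1 hr later.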

[10] = qHTS assay to identify small molecule agonists of the sonic hedgehog signaling (Shh) pathway (AID 1259368; calls by dose curve;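 further: NIH/3T3-derived 3T3Gli1-Luc cells carrying a stable Gli1-driven firefly luciferase reporter; series mostly up to about 92 µM; nearly all actives have a fitted effect of over 15% in size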)
Outline: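 Mouse fibroblast (NIH/3T3) reporter cells with stably integrated Gli1-Luc were treated 24 hr with compound; firefly luciferase luminescence served as the read-out.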

[11] = qHTS assay to identify small molecule antagonists of the sonic hedgehog signaling (Shh) pathway (AID 1259369; calls by dose curve; further: nearly all actives have a fitted effect of over 45% in size; further: potency means the concentration at half of the fitted maximal effect)
Outline: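 Conditioned medium drives Shh signalling in 3T3Gli1-Luc cells; compounds in DMSO co-applied, 24hr at 37 C, then luciferase luminescence.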

[12] = biological target: Estrogen receptor beta (Homo sapiens) (UniProt Q92731); test: qHTS assay to identify small molecule agonists of the estrogen receptor beta (ER-beta) signaling pathway (AID 1259377; active means well fitted activation curve with a large enough effect in the signal ratio in the repeat runs, not every such curve was filed as active; the % refers to the signal ratio)
Sequence of Estrogen receptor beta (Homo sapiens) (Q92731 whole entry, looked up): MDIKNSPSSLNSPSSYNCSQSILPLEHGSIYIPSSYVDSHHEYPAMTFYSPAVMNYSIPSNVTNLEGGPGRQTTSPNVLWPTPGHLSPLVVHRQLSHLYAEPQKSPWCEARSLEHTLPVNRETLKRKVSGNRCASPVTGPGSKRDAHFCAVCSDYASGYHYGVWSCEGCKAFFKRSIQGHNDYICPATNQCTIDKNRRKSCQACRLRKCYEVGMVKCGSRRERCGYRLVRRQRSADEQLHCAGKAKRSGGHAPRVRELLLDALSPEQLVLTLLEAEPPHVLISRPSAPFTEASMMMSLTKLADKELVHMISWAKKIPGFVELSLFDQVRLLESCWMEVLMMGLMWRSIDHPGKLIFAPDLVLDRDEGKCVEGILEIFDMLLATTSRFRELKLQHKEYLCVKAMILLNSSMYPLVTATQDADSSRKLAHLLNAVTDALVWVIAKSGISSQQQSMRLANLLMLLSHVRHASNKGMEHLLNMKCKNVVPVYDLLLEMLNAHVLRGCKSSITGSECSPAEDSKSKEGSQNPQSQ
Outline: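 Read-out: beta-lactamase FRET fluorescence. Cell line: ER-beta-UAS-bla HEK293T in 2% charcoal-stripped FBS. Exposure: 16 hr at 37C. Substrate step: 2 h at room temperature.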

[13] = biological target: Estrogen receptor beta (Homo sapiens) (UniProt Q92731); test: qHTS assay to identify small molecule antagonists of the estrogen receptor beta (ER-beta) signaling pathway (AID 1259378; active means well fitted inhibition curve with a large enough effect in the signal ratio in the repeat runs, not every such curve was filed as active; the % refers to the signal ratio)
Outline: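 ER-beta-UAS-bla HEK293T cells in 2% charcoal-stripped FBS medium treated with compound plus 1nM final 17-beta-estradiol for 16 hr at 37C. Beta-lactamase reporter read by FRET substrate fluorescence after 2 hours at room temperature.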

[14] = qHTS assay to identify small molecule agonists of the androgen receptor (AR) signaling pathway in the presence of an antagonist - cell viability counter screen (AID 1259379);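 further: MDA-kb2 human breast cancer cells carrying an MMTV luciferase reporter; series mostly up to about 92 µM; nearly all actives have a fitted effect of over 25% in size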
Outline: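 A CellTiter-Fluor read-out measured viability of MDA-kb2 reporter cells (MMTV promoter with AR and GR response elements). Treatment: nilutamide 3.0uM final with compounds at 15 concentrations, 16 hr, 37C, 0% CO2.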

[15] = qHTS assay to identify small molecule agonists of the estrogen receptor beta (ER-beta) signaling pathway - cell viability counter screen (AID 1259380); further: nearly all actives have a fitted effect of over 30% in size; further: potency means the concentration at half of the fitted maximal effect
Outline: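 Cells used were ER-beta-UAS-bla HEK293T in medium with 2% charcoal-stripped FBS. They were treated for 16 hr at 37C. Viability came from CellTiter-Glo luminescence.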

[16] = biological target: Androgen receptor (Homo sapiens) (UniProt P10275); test: qHTS assay to identify small molecule agonists of the androgen receptor (AR) signaling pathway in the presence of an antagonist (AID 1259381; calls by dose curve; further: nearly all actives have a fitted effect of over 15% in size)
Outline: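 Using human MDA-kb2 cells with an MMTV promoter–luciferase construct (AR and GR response elements), agonist activity is scored under 3.0uM nilutamide (final) co-treatment; 16hr incubation, 37C, luminescence readout via ONE-Glo.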

[17] = qHTS assay to identify small molecule agonists or antagonists of the thyroid stimulating hormone receptor (TSHR) signaling pathway - wild type cell line counter screen (AID 1259384; calls by dose curve)
Outline: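 Wild-type Hek293 cells, 800/well, 18 h at 37C, then compound with Ro20-1724 for 30 min RT. cAMP by HTRF (cAMP-d2/anti-cAMP cryptate), 1 h RT, fluorescence read. 15 concentrations, triplicates.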

[18] = biological target: Estrogen receptor (Homo sapiens) (UniProt P03372); test: qHTS assay to identify small molecule antagonists of the estrogen receptor alpha (ER-alpha) signaling pathway using the BG1 cell line in the presence of 0.1 nM 17-beta-estradiol (AID 1259244); further: nearly all actives have a fitted effect of over 50% in size
Sequence of Estrogen receptor (Homo sapiens) (P03372 whole entry, looked up): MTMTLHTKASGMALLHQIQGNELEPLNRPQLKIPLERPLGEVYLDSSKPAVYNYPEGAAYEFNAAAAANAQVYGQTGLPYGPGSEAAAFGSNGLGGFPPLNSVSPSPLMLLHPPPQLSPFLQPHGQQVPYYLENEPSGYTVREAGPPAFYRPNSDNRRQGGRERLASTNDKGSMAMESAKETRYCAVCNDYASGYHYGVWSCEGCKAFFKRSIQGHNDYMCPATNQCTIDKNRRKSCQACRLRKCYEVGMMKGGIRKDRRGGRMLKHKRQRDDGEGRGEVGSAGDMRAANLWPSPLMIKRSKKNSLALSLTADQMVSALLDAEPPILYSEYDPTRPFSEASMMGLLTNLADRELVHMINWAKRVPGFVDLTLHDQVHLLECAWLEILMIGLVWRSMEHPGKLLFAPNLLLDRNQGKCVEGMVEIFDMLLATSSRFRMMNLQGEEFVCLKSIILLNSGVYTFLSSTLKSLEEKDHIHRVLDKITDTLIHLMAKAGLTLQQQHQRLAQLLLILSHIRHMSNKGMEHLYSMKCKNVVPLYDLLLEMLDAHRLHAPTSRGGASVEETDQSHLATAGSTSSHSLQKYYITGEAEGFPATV
Outline: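 VM7Luc4E2; 4xERE-luciferase; 0.1 nM E2 final; 22 h co-incubation, 37C; ONE-Glo luminescence after 30 min at room temperature.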

[19] = qHTS assay to identify small molecule antagonists of the estrogen receptor beta (ER-beta) signaling pathway - cell viability counter screen (AID 1259382); further: series mostly up to about 92 µM; nearly all actives have a fitted effect of over 55% in size
Outline: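 Agonist-stimulated (1nM E2) ER-beta-UAS-bla HEK293T cells are incubated with library compounds for 16 hr at 37C. Cell viability is then assessed in the reporter-assay wells by adding CellTiter-Glo and reading luminescence after 30 min.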

[20] = biological target: Estrogen receptor (Homo sapiens) (UniProt P03372); test: qHTS assay to identify small molecule agonists of the estrogen receptor alpha (ER-alpha) signaling pathway in the presence of an antagonist (AID 1259383; calls by dose curve; further: top concentration of the series differs between compounds; nearly all actives have a fitted effect of over 15% in size)
Outline: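 Using VM7Luc4E2 cells seeded 24hr before treatment, antagonist ICI-182,780 (10.0nM final) was added, followed by compounds at 15 concentrations. Plates incubated 22hr; ONE-Glo luminescence quantified reporter activity.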

SMILES | Potency [1] | Potency [2] | Potency [3] | Potency [4] | Potency [5] | Potency [6] | Potency [7] | Potency [8] | Potency [9] | Potency [10] | Potency [11] | Potency [12] | Potency [13] | Potency [14] | Potency [15] | Potency [16] | Potency [17] | Potency [18] | Potency [19] | Potency [20]
C[C@H](CS)C(=O)N1CCC[C@H]1C(=O)O | inactive | inactive | inactive | inactive | inactive | inactive | inactive | inactive | inactive | inactive | inactive | inactive | inactive | inactive | inactive | inactive | inactive |  |  | 
CC(C)C1CCC(C(=O)N[C@H](Cc2ccccc2)C(=O)O)CC1 (stereo not given in full) | inactive | inactive | inactive |  | inactive | inactive | inactive | inactive | inactive | inactive | inactive | inactive | inactive | inactive | inactive |  | inactive | inactive | inactive | inactive
BrC(Br)C(Br)Br | inactive | inactive | inactive | inactive |  | inactive | inactive | inactive | inactive | inactive | inactive |  |  | inactive | inactive | inactive | inactive | inactive | inactive | inactive
CC(=O)c1ccc[nH]1 | inactive | inactive | inactive | inactive |  | inactive | inactive | inactive | inactive | inactive | inactive | inactive | inactive | inactive | inactive | inactive | inactive | inactive | inactive | inactive
O=NN(CCCl)C(=O)NCCCl | 5.35 µM (active) | inactive | inactive | inactive | inactive | inactive | inactive | inactive |  | inactive |  |  |  | inactive | inactive | inactive | inactive | inactive | inactive | inactive
C1=CCC2CC=CC2C1 (stereo not given) | inactive | inactive | inactive | inactive |  | inactive | inactive | inactive | inactive | inactive |  | inactive | inactive | inactive | inactive | inactive | inactive |  |  | 
CCCCOCCOC(=O)c1cccnc1 | inactive | inactive | inactive | inactive |  | inactive | inactive | inactive | inactive | inactive | inactive | inactive | inactive | inactive | inactive | inactive | inactive | inactive |  | inactive
CCCCCCCCCCCCCC(=O)OCC(O)CO (stereo not given) | inactive | inactive | inactive | inactive |  | inactive | inactive | inactive | inactive | inactive | inactive |  | inactive | inactive | inactive | inactive | inactive |  | inactive | 
O=C(Nc1ccc(C(=O)O)c(O)c1)c1ccccc1 | inactive | inactive | inactive |  | inactive | 1.68 µM (active) | inactive | inactive |  | inactive | inactive | inactive | inactive | inactive | inactive |  | inactive | inactive | inactive | inactive
C=Cc1ccc(OC(C)=O)cc1 | inactive | inactive | inactive | inactive |  | inactive | inactive | inactive | inactive | inactive | inactive |  |  | inactive | inactive | inactive | inactive | inactive | inactive | inactive
Cc1oc(=O)oc1COC(=O)[C@@H]1N2C(=O)[C@@H](NC(=O)[C@H](N)c3ccccc3)[C@H]2SC1(C)C | inactive | inactive | inactive | inactive |  | inactive | inactive |  |  | inactive | inactive |  |  | inactive | inactive | inactive | inactive | inactive | inactive | inactive
CCOC(=O)Oc1ccc(CCNC(=O)[C@H](CCSC)NC(C)=O)cc1OC(=O)OCC | inactive | inactive | inactive | inactive |  | inactive | inactive |  | inactive | inactive | inactive |  |  | inactive | inactive | inactive | inactive | inactive | inactive | inactive
CC[C@H]1OC(=O)[C@H](C)[C@@H](O[C@H]2C[C@@](C)(OC)[C@@H](O)[C@H](C)O2)[C@H](C)[C@@H](O[C@@H]2O[C@H](C)C[C@H](N(C)C)[C@H]2O)[C@](C)(O)C[C@@H](C)/C(=N\OCOCCOC)[C@H](C)[C@@H](O)[C@]1(C)O | inactive | 10.2 µM (active) | inactive |  | inactive | inactive | inactive | 5.09 µM (active) |  | inactive | 12.8 µM (active) |  |  | inactive | inactive |  | inactive | inactive | inactive | inactive
O=C(C(=O)c1ccco1)c1ccco1 | inactive | inactive | inactive | inactive |  | inactive | inactive |  | inactive | inactive | inactive |  | inactive | inactive | inactive |  |  | inactive | inactive | inactive
CCCCCCCCCCCCCOS(=O)(=O)O | inactive | inactive | inactive | inactive |  | inactive | inactive | inactive | inactive | inactive | inactive |  |  | inactive | 54.5 µM (active) | inactive | inactive |  |  | 
